# In PubChem BioAssay AID651871 (Sanford-Burnham Center for Chemical Genomics, 2012):
# “And” between values parts separate entries of the source, which are not always exact repeats. Equal entries are not always repeated.
# System: H9c2
# Test: cardiomyocyte survival under oxidative or metabolic stress – cell-based, panel, H9c2 and HL-1, ATP luminescence, set 2, SAR follow-up (AID 651871);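 further: cells exposed to stressor for 2 h before ATP readout; reference of the scale not given here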
# Settings: H9c2/HL-1 cardiomyocytes, 2-deoxyglucose stress, with 2-deoxyglucose; run 10, at 79 µM (top of the series) unless noted
row,Structure (SMILES),activity (protection/inhibition)
1,COc1ccc2c(c1OC)C(=O)N1c3ccccc3C(=O)N(Cc3cccc(Cl)c3Cl)C21 (stereo not drawn),76% and 73.8% and -3.2%
2,COc1ccc2nc(-c3cc(OC)c(OC)c(OC)c3)cc(C(=O)NCC(=O)Nc3ccc(C(C)=O)cc3)c2c1,78.3%
3,CCOC(=O)c1cccc(NC(=O)CNC(=O)c2cc(-c3cc(OC)c(OC)c(OC)c3)nc3ccccc23)c1,"82.3% [run 10, at 39.5 µM]"
